Experimental findings from PubChem BioAssay (NCI) are described below.

This is part of a sample that, as a whole, favours compounds with a hit. Of some 83,000 tested, about 20% had one in any assay.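 Method: cells in 96-well plates; compound added at one concentration; 48 h incubation; percent growth measured; values under 10 scored active.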 A number with no mark means an inactive call. The source made the active and inactive calls.

Test systems include SK-MEL-2 melanoma; EKVX NSCLC; SN12C renal; UO-31 renal; TK-10 renal; ACHN renal; CAKI-1 renal; CCRF-CEM leukemia; MOLT-4 leukemia; SR leukemia; RPMI-8226 leukemia; OVCAR-8 ovarian; OVCAR-5 ovarian; OVCAR-4 ovarian; SK-OV-3 ovarian; IGROV1 ovarian; OVCAR-3 ovarian; HS 578T breast; NCI/ADR-RES ovarian; A498 renal.
What all share (experiment): NCI-60 one-dose screen, 48 h (100 = growth as untreated, 0 = no growth, -100 = all killed)
What all share (conditions): 10 µM

As to `Nc1ccc(CC[C@H]2CCC/C=C/[C@@H]3C[C@H](O)C[C@H]3[C@H](O)/C=C/C(=O)O2)cc1`, the growth with SK-MEL-2 melanoma was -25.9% (active); in the assay with EKVX NSCLC it was 8.9% (active); in the assay on SN12C renal, 7.47% (active); with UO-31 renal it was 2.24% (active); in the assay on TK-10 renal, -53.8% (active); with ACHN renal it was 10%. Also, the growth in the assay on CAKI-1 renal is 7.49% (active); in the assay with CCRF-CEM leukemia, -3.7% (active); in the assay with MOLT-4 leukemia, -18.8% (active); in the assay with SR leukemia, 1.1% (active); in the assay with RPMI-8226 leukemia, -4.05% (active); in the assay on OVCAR-8 ovarian, 2.58% (active). For the same molecule, the growth in the assay on OVCAR-5 ovarian is 11.4%; in the assay on OVCAR-4 ovarian it was 11.3%; in the assay with SK-OV-3 ovarian, 26.6%; in the assay with IGROV1 ovarian, 12%; in the assay on OVCAR-3 ovarian it was -13.4% (active); with HS 578T breast, 39.6%. In addition, the growth in the assay with NCI/ADR-RES ovarian was -0.671% (active).
`COc1ccc(-c2cc(-c3ccccc3)nc(SCCCCCCC(=O)NO)n2)cc1`: the growth with SK-MEL-2 melanoma was 78%; in the assay on EKVX NSCLC it was 74.2%; in the assay with SN12C renal it was 79.6%; with UO-31 renal, 34.3%; with TK-10 renal, 45.9%; with ACHN renal, 45.4%. Besides, the growth with CAKI-1 renal was 39.6%; in the assay on A498 renal, 48.7%; in the assay with MOLT-4 leukemia it was 14.4%; with SR leukemia, 21.1%; in the assay with OVCAR-8 ovarian, 43.7%; in the assay with OVCAR-5 ovarian, 58.2%. The growth in the assay with OVCAR-4 ovarian is 76.6%; in the assay with SK-OV-3 ovarian, 61.2%; in the assay on IGROV1 ovarian, 32.2%; in the assay with OVCAR-3 ovarian, 67.8%; in the assay with HS 578T breast, 54%; in the assay on NCI/ADR-RES ovarian it was 9.46% (active).
As to `Cc1c(O)c(=O)ccn1C1CCC(CC2CCC(n3ccc(=O)c(O)c3C)CC2)CC1` (stereo not given), the growth with SK-MEL-2 melanoma was 66.8%; in the assay with EKVX NSCLC, 10.2%; in the assay with SN12C renal, 41.5%; in the assay on UO-31 renal, 38.6%; in the assay on TK-10 renal it was 50.1%; in the assay on ACHN renal, 35.7%. In addition, the growth with CAKI-1 renal is 25.2%; in the assay with A498 renal it was 50.9%; in the assay on MOLT-4 leukemia, 25.7%; in the assay on SR leukemia it was 41.8%; with OVCAR-8 ovarian, 33.5%; with OVCAR-5 ovarian it was 54.5%. Also, the growth with OVCAR-4 ovarian is 32.2%; in the assay on SK-OV-3 ovarian, 49.9%; with IGROV1 ovarian, 32.5%; with OVCAR-3 ovarian, 28.3%; with HS 578T breast, 21.9%; in the assay on NCI/ADR-RES ovarian, 83%.
For the molecule `C=CCN(CC=C)C(=O)[C@H](CC)[C@@H]1CC[C@@H](C)[C@@H]([C@H](C)[C@@H](O)[C@@H](C)C(=O)[C@H](CC)C2O[C@]3(C=C[C@@H](O)[C@]4(CC[C@@](C)([C@H]5CC[C@](O)(CC)[C@H](C)O5)O4)O3)[C@H](C)C[C@@H]2C)O1` (stereo not given in full), the growth in the assay with SK-MEL-2 melanoma was -7.12% (active); in the assay with EKVX NSCLC it was -5.86% (active); in the assay with SN12C renal, 6.36% (active); with UO-31 renal, -12.6% (active); in the assay with TK-10 renal, 16.2%; in the assay on ACHN renal, 5.93% (active). For the same molecule, the growth in the assay on CAKI-1 renal was 1.41% (active); with A498 renal, -2.03% (active); in the assay on MOLT-4 leukemia, 19.4%; with SR leukemia it was 36.9%; in the assay on OVCAR-8 ovarian, 16%; with OVCAR-5 ovarian, 31.9%. Also, the growth in the assay on OVCAR-4 ovarian is 25.4%; in the assay with SK-OV-3 ovarian, 4.44% (active); in the assay with IGROV1 ovarian, 10.7%; with OVCAR-3 ovarian, 14.6%; in the assay on HS 578T breast it was 13.4%; with NCI/ADR-RES ovarian, 1.02% (active).
`CCCN(CCC)C(=O)[C@H](CC)[C@@H]1CC[C@@H](C)[C@@H]([C@H](C)[C@@H](O)[C@@H](C)C(=O)[C@H](CC)C2O[C@]3(C=C[C@@H](O)[C@]4(CC[C@@](C)([C@H]5CC[C@](O)(CC)[C@H](C)O5)O4)O3)[C@H](C)C[C@@H]2C)O1` (stereo not given in full): the growth in the assay with SK-MEL-2 melanoma was 0.709% (active); with EKVX NSCLC, -13.6% (active); in the assay on SN12C renal, 3.43% (active); with UO-31 renal, -16.8% (active); with TK-10 renal, 20.7%; with ACHN renal, -2.43% (active). Also, the growth with CAKI-1 renal was -8.15% (active); in the assay on A498 renal it was -20.3% (active); in the assay with MOLT-4 leukemia it was 15.3%; with SR leukemia it was 15.2%; in the assay with OVCAR-8 ovarian, 15%; in the assay with OVCAR-5 ovarian, 11.4%. Besides, the growth was 7.28% (active) in the assay with OVCAR-4 ovarian; 3.96% (active) in the assay with SK-OV-3 ovarian; 17.1% in the assay with IGROV1 ovarian; 2.11% (active) with OVCAR-3 ovarian; 11.7% in the assay on HS 578T breast; -11.2% (active) with NCI/ADR-RES ovarian.
Turning to `COc1cccc(-c2nc3sccn3c2-c2cccc(S(C)(=O)=O)c2)c1`, the growth in the assay with SK-MEL-2 melanoma is 115%; in the assay with EKVX NSCLC, 78.4%; with SN12C renal, 99.1%; in the assay on UO-31 renal it was 73.1%; in the assay on TK-10 renal, 102%; with ACHN renal, 96.2%. Moreover, the growth with CAKI-1 renal is 82.2%; with CCRF-CEM leukemia, 98.2%; in the assay with MOLT-4 leukemia it was 104%; in the assay on SR leukemia, 94.7%; in the assay on RPMI-8226 leukemia, 95.9%; in the assay on OVCAR-8 ovarian, 101%. Further, the growth in the assay on OVCAR-5 ovarian is 96.3%; with OVCAR-4 ovarian it was 107%; with SK-OV-3 ovarian, 114%; in the assay on OVCAR-3 ovarian it was 113%; in the assay with HS 578T breast it was 99.3%; with NCI/ADR-RES ovarian, 92.5%.
For `Cc1[nH]c2ccccc2c1/C=N/Nc1ncnc2sc3c(c12)CCN(CC(=O)OC(C)(C)C)C3`, the growth in the assay with SK-MEL-2 melanoma was 92.6%; in the assay with EKVX NSCLC it was 134%; in the assay on SN12C renal it was 85.3%; in the assay on UO-31 renal, 65.5%; in the assay on TK-10 renal, 101%; in the assay on ACHN renal, 54.2%. Further, the growth is 47.2% in the assay on CAKI-1 renal; 51.8% in the assay with A498 renal; 46.5% with MOLT-4 leukemia; 23.4% with SR leukemia; 69% in the assay on OVCAR-8 ovarian; 130% with OVCAR-5 ovarian. The growth is 104% with OVCAR-4 ovarian; 108% in the assay on SK-OV-3 ovarian; 79.8% with IGROV1 ovarian; 83.1% in the assay on OVCAR-3 ovarian; 77.7% in the assay with HS 578T breast; 66.1% in the assay with NCI/ADR-RES ovarian.
Regarding `N#Cc1c(-c2ccc(Cl)cc2)n(O)c2ccccc12`, the growth is 8.25% (active) with SK-MEL-2 melanoma; 30.2% in the assay on EKVX NSCLC; 16.1% with SN12C renal; 11% in the assay with UO-31 renal; 66.6% with TK-10 renal; 35.4% in the assay on ACHN renal. In addition, the growth is 20.7% in the assay on CAKI-1 renal; 16.2% with CCRF-CEM leukemia; 18.1% with MOLT-4 leukemia; 9.6% (active) with SR leukemia; 26.1% in the assay with OVCAR-8 ovarian; 66% in the assay with OVCAR-5 ovarian. The growth is 26.5% in the assay with OVCAR-4 ovarian; 12.9% in the assay with SK-OV-3 ovarian; 4.22% (active) in the assay with IGROV1 ovarian; 4.13% (active) in the assay with OVCAR-3 ovarian; -21.6% (active) in the assay on HS 578T breast; 2.73% (active) in the assay with NCI/ADR-RES ovarian.
